GALR2 ag – GALR2 (human) receptor agonism; O43603; GALR2-expressing cells, agonist activation read-out; activation, % (test concentration not listed); 140,000 compounds, 0.48% hits; in the data active = activation above about 5%, passing the limit was not always enough;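 also: 0% = vehicle buffer wells and 100% = reference agonist at full effect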
Target sequence (O43603 whole entry, looked up): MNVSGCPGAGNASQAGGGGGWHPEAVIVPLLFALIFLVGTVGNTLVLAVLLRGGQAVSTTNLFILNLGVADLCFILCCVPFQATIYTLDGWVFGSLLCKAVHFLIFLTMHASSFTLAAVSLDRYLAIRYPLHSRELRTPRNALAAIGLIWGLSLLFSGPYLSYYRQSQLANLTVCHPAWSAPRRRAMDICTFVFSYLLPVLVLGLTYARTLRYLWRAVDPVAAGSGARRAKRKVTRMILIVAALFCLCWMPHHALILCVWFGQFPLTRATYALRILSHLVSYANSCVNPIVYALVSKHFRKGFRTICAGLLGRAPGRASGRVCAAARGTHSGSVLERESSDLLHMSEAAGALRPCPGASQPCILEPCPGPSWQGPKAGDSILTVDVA
GALR2 blocker – antagonists of human galanin receptor 2 (GALR2); AID 828; O43603; GALR2-expressing cells, antagonist mode; 140,000 compounds, 0.39% hits; inhibition, % at 4 µM;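 also: cells stimulated with galanin 1-16 at roughly its EC80; 0% = agonist challenge control and 100% = basal control without agonist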
Smad3 inh – blocks human Smad3 binding to FoxH1 peptide; 88,000 compounds, 0.29% hits; TR-FRET Smad3/Dy647-FoxH1 peptide binding, europium anti-His; AID 630; inhibition, % at 25 µM;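 active = compounds that reduce the energy-transfer binding signal between the protein and its labelled peptide by more than half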;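 also: 0% = Smad3 plus labelled peptide maximal FRET and 100% = peptide-only background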
S1P2 agonist – agonists of human S1P2 receptor. O95136. S1P2-expressing cell line, agonist reporter read-out. activation, % at 4.5 µM. 97,000 compounds, 0.46% hits. AID 729; in the data active = activation above about 16%;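 also: 0% = vehicle low control and 100% = maximal reference agonist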
MT1-MMP txn act – MT1-MMP promoter transcription activation. activation factor at 10 µM. HT1080 MT1-MMP promoter luciferase reporter, luminescence, overnight; hits give high values. 86,000 compounds, 0.16% hits. AID 750;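 active = activation factor of at least 2 for MT1-MMP transcription at 10 µM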
S1P2 antag – S1P2 (human) receptor antagonism | 97,000 compounds, 0.21% hits | AID 736 | cell-based S1P2 antagonist assay, inhibition at 5 uM | inhibition, % at 5 µM; in the data active = inhibition above about 45%;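 also: CRE beta-lactamase reporter cells expressing human S1P2 stimulated with S1P; 0% = agonist at EC80 alone and 100% = agonist plus reference antagonist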
GALR2 agon conf – confirmation of human galanin receptor 2 (GALR2) agonists. shares compounds with GALR2 ag. GALR2-expressing cells, agonist activation. activation, % at 5.6 µM. 460 compounds, 10% hits. AID 864; in the data active = activation above about 8.4%;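 also: 0% = buffer-only vehicle wells and 100% = full reference agonist response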
BLA act counter – counter-screen for GALR2 agonists: beta-lactamase reporter activators | activation, % at 5.6 µM | CHO NFAT-bla reporter, beta-lactamase FRET activation | AID 865 | 460 compounds, 10% hits | shares compounds with GALR2 ag;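 active = activation above the screen-wide mean activation plus 3 SD, cut at about 8% in these data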;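 also: 0% = DMSO with PBS wells and 100% = thapsigargin positive control wells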
GALR2 ant conf – GALR2 (human) antagonism confirmed; inhibition, % at 4 µM; shares compounds with GALR2 blocker; 480 compounds, 60% hits; GALR2-expressing cells, antagonist mode, inhibition; AID 866;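 also: cells stimulated with galanin at about its EC80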
BLA inhib ctr – counter-screen for GALR2 antagonists: beta-lactamase reporter inhibitors; shares compounds with GALR2 blocker; CHO NFAT-BLA reporter, beta-lactamase FRET, thapsigargin-stimulated; inhibition, % at 4.2 µM; 480 compounds, 36% hits; AID 867;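 active = inhibition above the mean inhibition across tested compounds plus 3 SD, cut at about 27% in these data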;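 also: 0% = 500 nM thapsigargin stimulated wells and 100% = unstimulated BSA only wells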
* hit, by the source's call; / = no result shown; [ ] = another dose, or the depositor's remark. Shown are actives, neighbours in structure and some others; about 1.4% of the full set was active somewhere. Rule as the data show it, unless noted: active = inhibition above about 27%; inactive = the rest.

SMILES | GALR2 ag | GALR2 blocker | Smad3 inh | S1P2 agonist | MT1-MMP txn act | S1P2 antag | others
O=C(O)C(C(=O)O)P(=S)(S)c1ccccc1 (centres undefined) | / | / | 14.3 | / | / | /
CC1(C)CC(=O)C(C2(O)C(=O)NC(=O)NC2=O)=C(O)C1 | -1.1 | 1.8 | 65.3*[fluorescence artefact?] | / | 1.1 | /
O=[N+]([O-])c1ccc(C2[C@H]3C(c4ccccc4)=NC4(CCCC4)N23)cc1 (some centres undefined) | 0.5 | -12.6 | / | / | / | /
O=C(Oc1ccc(S(=O)(=O)F)cc1F)c1ccccc1Cl | / | / | 0.2 | / | / | /
FC(F)(F)c1nc2ccc(SSc3ccc4nc(C(F)(F)F)[nH]c4c3)cc2[nH]1 | / | / | 6.0 | / | / | /
CN1/C(=C\C=C\C2=[N+](C)c3ccc4ccccc4c3C2(C)C)C(C)(C)c2ccccc21 | 1.3 | -50.8 | -4.0 | -4.8 | / | 94.9*
CC1(C)N=C(N)N=C(N)N1c1cccc(C(=O)Nc2ccc(S(=O)(=O)F)cc2)c1 | / | / | 8.9 | / | / | /
O=C1N[C@]2(CN3CCC2CC3)C(=O)N1CN(Cc1ccccc1)c1ccccc1 | / | / | -3.9 | / | / | /
Cc1ccc(C2=NC(C)(C)N3C2C3c2ccc([N+](=O)[O-])cc2)cc1 (centres undefined) | 10.3* | 1.9 | / | / | / | / | GALR2 agon conf=-0.7;BLA act counter=-2.1
Cc1cccc(N2C(=O)NC(=O)/C(=C\c3cccn3-c3ccc(Cl)cc3)C2=O)c1 | -0.6 | 7.7 | / | -5.7 | / | 56.1*
Nc1c(C(=O)OCC2CCCO2)c2nc3ccccc3nc2n1Cc1cccs1 (centres undefined) | 0.4 | 15.3 | -1.0 | 0.9 | 1.1 | -11.2
CC1CCC/C=C/C2CC(O)CC2C(O)/C=C/C(=O)O1 (centres undefined) | -0.6 | 45.6* | 3.3 | -0.9 | / | 4.2 | GALR2 ant conf=62.1*;BLA inhib ctr=18.4
Cc1nc2c(=O)n(C)c(=O)nc-2n(C)n1 | 4.6 | 100.1* | 80.5* | 10.4 | 0 | 95.9* | GALR2 ant conf=100.2*;BLA inhib ctr=100.4*
N=C(N)n1cc(/C=N/N=C(N)N)cn1 | / | / | -14.9 | / | / | /
C=C(C)c1ccccc1 (tested in a mixture with another compound) | / | / | 0.9 | / | / | /
COCCCNC(=O)c1c(NC(=O)c2ccco2)n(Cc2ccccc2)c2nc3ccccc3nc12 | 8.6 | 5.1 | 7.3 | 1.1 | 1 | 17.5 | GALR2 agon conf=2.1;BLA act counter=2.2
COCCCn1c(N)c(C(=O)OCCOC)c2nc3ccccc3nc21 | 0.7 | 7.8 | -1.2 | / | 1 | /
CC1(C)C[C@H]2C=C(C=O)[C@]3(C=O)C[C@]3(C)[C@H]2C1 | -2.2 | 55.5* | / | / | / | / | GALR2 ant conf=91.9*;BLA inhib ctr=99.1*
O=c1[nH]cnc2[nH]cc(CN3CCCCC3)c12 | / | / | 78.2* | / | / | /
NC(N)=NCCN=C(N)N | / | / | 36.0 | / | / | /
CCCNC(=O)c1c(N)n(Cc2ccco2)c2nc3ccccc3nc12 | 17.9* | -8.3 | -9.6 | 13.4 | 1 | -24.2 | GALR2 agon conf=5.0;BLA act counter=11.1*
CCCCNC(=O)c1c(N)n(CCCOC)c2nc3ccccc3nc12 | 9.4* | -15.0 | / | / | 1.2 | / | GALR2 agon conf=4.3;BLA act counter=13.9*
C[C@]12CCC(=O)C=C1C[C@H](O)[C@@H]1[C@@H]2CC[C@@]2(C)[C@H]1CC[C@]2(C)O | / | / | 37.6 | / | / | /
COc1cc(CN2CCN(c3cc(C)ccc3C)CC2)ccc1O | 48.5* | 7.1 | 0.9 | -7.4 | 1.2 | 0.7 | GALR2 agon conf=-0.6;BLA act counter=-1.8
CC(C)C(=O)CP(=O)(O)O | / | / | -3.3 | / | / | /
SMILES | GALR2 ag | GALR2 blocker | Smad3 inh | S1P2 agonist | MT1-MMP txn act | S1P2 antag | others
CCC1(CCSC(=N)N)C(=O)NC(=O)NC1=O | / | / | -1.4 | / | / | /
O=C(c1ccccc1)C(CN1CCCC1)c1ccccc1 (centres undefined) | 0.8 | 29.9* | / | / | / | / | GALR2 ant conf=28.9*;BLA inhib ctr=25.3
COC(=O)C1CN(C#N)N(c2ccc(Cl)cc2)C12c1ccccc1-c1ccccc12 (centres undefined) | -3.1 | 77.7* | 10.9 | -15.4 | 0.1 | 78.5* | GALR2 ant conf=87.2*;BLA inhib ctr=92.4*
c1cc(CCN2CCCCC2)ccn1 | / | / | -3.5 | / | / | /
CC(C)(O)/C=C/C(=O)[C@](C)(O)[C@H]1[C@H](O)C[C@@]2(C)[C@@H]3CC=C4[C@H](C=C(O)C(=O)C4(C)C)[C@@]3(C)C(=O)C[C@]12C | / | / | -5.0 | / | / | /
COc1cc2c(cc1OC)[C@]13CCN4CC5=CCO[C@@H](CC(=O)O)[C@H]([C@H]5C[C@H]41)[C@@H]3N2 | / | / | 88.1* | / | / | /

Source: PubChem BioAssay
